Screening data deposited in PubChem BioAssay by National Center for Advancing Translational Sciences (NCATS).
This is a sample that favours compounds with a hit; in the whole collection about 12% have one here.
JMJD2A Tudor inh = qHTS Assay for Inhibitors of JMJD2A-Tudor Domain; Lysine-specific demethylase 4A (Homo sapiens), O75164; AlphaScreen JMJD2A-Tudor / H3K4me3 peptide binding; Potency, µM (series often up to 114 µM), hits mostly inhibitors; 390,000 tested, 4.4% active; AID 504339, 2011; further: nearly all actives have a fitted effect of over 50% in size
BAZ2B inh = qHTS Assay for Inhibitors of BAZ2B; AlphaScreen BAZ2B-H3K14Ac peptide displacement; Potency, µM (highest dose often 114 µM), most hits filed as inhibitors; 360,000 tested, 4.4% active; AID 504333, 2011; further: nearly all actives have a fitted effect of over 60% in size
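AlphaScreen displacement: compounds (up to 110uM) incubated 30 min at room temperature with a preformed 50 nM BAZ2B/50 nM biotinylated H3K14Ac peptide complex in PBS pH 7.4 with Tween-20. Donor and acceptor beads at 10 ug/mL final added, 20 min light-protected before reading.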
Sfp inh = qHTS Assay for Inhibitors of Bacillus subtilis Sfp phosphopantetheinyl transferase (PPTase); Potency, µM, hits mostly inhibitors; Biochemical Sfp PPTase activity, qHTS; AID 1490, 2009; 4'-phosphopantetheinyl transferase ffp (Bacillus subtilis), Q9F4F7; 310,000 tested, 3.5% active;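 further: the enzyme is Sfp with the accession as filed and its product quenches rhodamine fluorescence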
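With Hepes-Na pH 7.6 buffer containing 10 mM MgCl2, Sfp (15 nM) modified BHQ-2-YbbR (12.5 uM) using rhodamine-CoA (5 uM). Two reads 30 minutes apart at 525/598 nm yielded each well's rate.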
L3MBTL1 block = qHTS Assay for the Inhibitors of L3MBTL1; Lethal(3)malignant brain tumor-like protein 1 (Homo sapiens), Q9Y468; AlphaScreen L3MBTL1–H3K9me1 peptide binding; Potency, µM (titrated, usually from 57.1 µM), actives largely listed as inhibitors; 230,000 tested, 0.66% active; further: nearly all actives have a fitted effect of over 60% in size
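L3MBTL1 (50 nM) pre-complexed 30 min with biotinylated H3(1-15)K9me1 peptide (75 nM), then compounds added for 30 min at room temperature; AlphaScreen streptavidin donor/nickel chelate acceptor beads (10 ug/mL final) read after 30 min dark incubation.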
G9a inh = qHTS Assay for Inhibitors of Histone Lysine Methyltransferase G9a; Potency, µM (top dose mostly 102 µM), actives largely listed as inhibitors; Histone-lysine N-methyltransferase EHMT2 (Homo sapiens), Q96KQ7; 350,000 tested, 8.8% active; G9a H3K9 monomethylation, AlphaScreen, 2 h; further: nearly all actives have a fitted effect of over 75% in size
Target sequence (Q96KQ7 913-1193 limits assumed): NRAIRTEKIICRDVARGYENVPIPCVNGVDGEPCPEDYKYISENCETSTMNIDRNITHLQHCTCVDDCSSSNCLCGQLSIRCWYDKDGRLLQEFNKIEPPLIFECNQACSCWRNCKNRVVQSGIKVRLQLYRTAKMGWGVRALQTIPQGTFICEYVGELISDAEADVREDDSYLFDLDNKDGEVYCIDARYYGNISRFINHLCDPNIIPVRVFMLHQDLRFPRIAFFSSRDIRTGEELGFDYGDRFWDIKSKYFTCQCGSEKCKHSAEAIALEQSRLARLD
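Compounds were preincubated with 20 nM G9a for 15 min, after which biotinylated H3K9 peptide (500 nM) and SAM (20 uM) started a 2 h room-temperature reaction. Monomethylated product was quantified by antibody-based AlphaScreen chemiluminescence.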
HP1b chromo inh = HTS for Inhibitors of HP1-beta Chromodomain Interactions with Methylated Histone Tails | Chromobox protein homolog 1 (Homo sapiens), P83916 | AlphaScreen HP1-beta / biotin-H3K9me3 peptide binding | Potency, µM (highest dose often 114 µM), most hits filed as inhibitors | 390,000 tested, 0.56% active | AID 540317, 2011; further: nearly all actives have a fitted effect of over 70% in size
Target sequence (P83916 whole entry, looked up): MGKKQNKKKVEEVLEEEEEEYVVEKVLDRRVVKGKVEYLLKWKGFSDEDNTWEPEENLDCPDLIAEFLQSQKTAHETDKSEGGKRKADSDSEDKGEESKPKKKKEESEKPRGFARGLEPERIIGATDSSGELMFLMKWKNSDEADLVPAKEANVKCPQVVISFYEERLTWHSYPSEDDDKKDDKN
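AlphaScreen: HP1-beta (50 nM) preformed 30 min with biotin-H3(1-18)K9me3 peptide (50 nM) in PBS pH 7.4, 0.01% Tween-20. Compound added for 30 min at RT, then streptavidin donor/nickel chelate acceptor beads (10 ug/mL) for 30 min.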
A number is an active result; n = inactive; u = inconclusive; x = no result given; [ ] = remark or other dose. The call rests on the fitted dose curve; in most records, active means well fitted curve in the direction sought with a large enough effect; inconclusive means small, poorly fitted or top-dose-only effect, or another doubt; inactive means no such curve, though single readings can be large; an effect the other way counts as inactive or inconclusive.

SMILES	JMJD2A Tudor inh	BAZ2B inh	Sfp inh	L3MBTL1 block	G9a inh	HP1b chromo inh
COc1ccc(C2CC(=O)Oc3ccc(OC)cc32)cc1 (stereo unspecified)	n	x	x	n	x	n
CCCCn1cc(S(=O)(=O)c2ccccc2)c(=O)c2cc(F)c(N3CCN(CCC)CC3)cc21	n	n	x	x	n	n
COc1ccc(C(=O)Nc2cc(S(=O)(=O)c3ccc(Cl)cc3)c(O)c(C)c2C)cc1	n	n	x	x	n	n
C=CC[n+]1c(-c2ccccc2)csc1NC(C)(C)C	n	50.1µM	n	u	u	u
COc1ccc(C(=O)N(Cc2ccco2)Cc2ccco2)cc1	n	n	x	x	n	n
Cc1ccc(CNC(=O)CCC2CCCN(C(=O)c3ccc4c(c3)OCO4)C2)o1 (stereo unspecified)	n	n	28µM	n	50µM	n
Cc1ccc(-n2c(C)n[nH]c2=S)cc1C	8.9µM	n	n	n	5µM	n
CC[C@H](C)[C@H]1CNC(=O)C(=O)N1CC1CCN(CCCc2ccc(OC)c(OC)c2)CC1	79µM	x	x	x	x	n
COc1cccc(CNC(=O)c2ccc3nc(CCc4ccccc4)oc3c2)c1OC	n	n	x	x	u	n
CC(=O)NCCN=Cc1sc2ccccc2c1O	n	n	n	n	n[0.0925 µM]	n
CC1CC(=O)N(c2ccc(C(C)C)cc2)C(=O)C1	n	n	n	n	x	n
N#C/C(=N\Nc1ccc(Cl)cc1)C(=O)c1ccccc1	45µM	50µM	n	x	u	u
CCOc1ccc(NC2SC(=O)N(Cc3ccccc3)C2=O)cc1 (stereo unspecified)	u	u	x	x	11µM	n
COc1ccc(-c2ccc(SCC(=O)NCc3ccco3)nn2)cc1	n	n	n	n	n	n
CCN(CC)CCC(c1ccc(N(C)C)cc1)c1c(OC)cc(OC)c2c1OC(=O)CC2c1ccc(N(C)C)cc1 (stereo unspecified)	13µM	x	n	x	x	14µM
Nc1cc2sc(-c3ccc(C(=O)O)cc3)nc2cc1Cl	n	n	n	n	n	n
Cc1cc2c(cc1C)N[C@]1(C[C@H]3CCCC(=O)N4CC[C@@H](C1)[C@@H]34)C(=NC(C)(C)CC(C)(C)C)N2	22.4µM	x	x	x	x	u
Cn1c(SCC(=O)c2ccc3c(c2)OCO3)nnc1C1COc2ccccc2O1 (stereo unspecified)	50µM	n	n	n	u	n
Cc1cccc(NC(=S)N/N=C/c2ccc([N+](=O)[O-])s2)c1	56µM	10µM	n	u	u	u
c1ccc(OCCOCCN2CCc3ccccc3C2)cc1	n	n	n	n	n	n
O=C(CCCN1C(=O)/C(=C/c2ccccc2)SC1=S)Nc1ccc(C(=O)O)c(O)c1	u	u	n	x	u	n
CCSc1c(C(=O)NC)ccc2c1C(=O)c1ccccc1C2=O	n	n	n	n	n	n
O=c1[nH]c(Cc2ccc(F)cc2)nc2scc(-c3ccc(F)cc3)c12	u	n	n	n	3.5µM	u
C/C(=N\NC(=O)c1ccc(F)cc1)c1ccc(N2CCOCC2)cc1	n	n	n	n	n	n
O=C(CCn1nc(-c2ccc(Cl)cc2)c2ccccc2c1=O)Nc1ccc(OC(F)(F)F)cc1	n	n	x	x	n	n
COc1ccc(-c2nc3n(n2)C(c2ccc(OC)cc2)C(C(=O)Nc2cccnc2)=C(C)N3)cc1 (stereo unspecified)	n	n	x	x	n	n
COc1ccc(N2CCN(C(=O)CSc3c4c(nc5ccc(Cl)cc35)CCCC4)CC2)cc1	22µM	x	x	x	11µM	n
COc1cc(/C=N/NC(=O)c2cccc(N3CCCC3=O)c2)ccc1O	n	n	n	x	n	n
